One may read the AC50 as the midpoint of the concentration-response curve, whichever way the signal moves.

Our source for the outcome and AC50 values is PubChem BioAssay (EPA / NIEHS).

Test [1] addresses Cytochrome P450 3A4 (Homo sapiens) (UniProt P08684). The experiment in a line: NVS_ADME_hCYP3A4: NovaScreen (NVS) CYP450-related Enzyme Activity (ADME) Assay for human CYP3A4 (AID 2283110). Put shortly: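 Recombinant CYP3A4 from insect cells, fluorescence enzyme read-out, 0.33 h after chemical addition. Acetonitrile = negative control/baseline. Primary HTS: 10 uM in duplicate; actives re-tested in concentration series.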

Test [2] concerns the target rat CYP2A1, Cyp2a1 (gene 24894) (UniProt P11711). The experiment in a line: NVS_ADME_rCYP2A1: NovaScreen (NVS) CYP450-related Enzyme Activity (ADME) Assay for rat CYP2A1 (AID 2283114; active means hit-call score of the fitted dose curve at least 0.9, where 1 is the maximum; inactive means score below 0.9). As for the experimental part:
NVS_ADME_rCYP2A1 is a biochemical, single-readout assay that uses extracted gene-proteins in a cell-free assay. Measurements were taken 0.75 hour after chemical dosing in a 96-well plate.NVS_ADME_rCYP2A1 is one of one assay component(s) measured or calculated from the NVS_ADME_rCYP2A1 assay. It is designed to make measurements of enzyme activity, a form of enzyme reporter, as detected with fluorescence intensity signals by Fluorescence technology.Data from the assay component NVS_ADME_rCYP2A1 was analyzed into 1 assay endpoint. This assay endpoint, NVS_ADME_rCYP2A1, was analyzed in the positive analysis fitting direction relative to Acetonitrile as the negative control and baseline of activity. Using a type of enzyme reporter, loss-of-signal activity can be used to understand changes in the enzymatic activity as they relate to the gene Cyp2a1. Furthermore, this assay endpoint can be referred to as a primary readout, because this assay has produced multiple assay endpoints where this one serves a enzymatic activity function. To generalize the intended target to other relatable targets, this assay endpoint is annotated to the cyp intended target family, where the subfamily is xenobiotic metabolism. […]

Test [3] has as its target rat CYP2A2, Cyp2a2 (gene 24895) (UniProt P15149). Briefly: NVS_ADME_rCYP2A2: NovaScreen (NVS) CYP450-related Enzyme Activity (ADME) Assay for rat CYP2A2 (AID 2283116). Put shortly: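 Compounds first tested in duplicate at 10 uM, then in singleton concentration series up to 20 uM when over threshold. Activity of the recombinant enzyme read by fluorescence at 0.2 h, normalised to acetonitrile vehicle.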

In test [4] the target is human Esterase Plasma (ES), BCHE (gene 590) (UniProt P06276). Briefly: NVS_ENZ_hES: NovaScreen (NVS) Enzymatic Assay for human Esterase Plasma (ES) (AID 2283157). How it is done: NVS_ENZ_hES is a biochemical, single-readout assay that uses extracted gene-proteins from Human plasma in a cell-free assay. Measurements were taken 0.25 hour after chemical dosing in a 96-well plate.NVS_ENZ_hES is one of one assay component(s) measured or calculated from the NVS_ENZ_hES assay. It is designed to make measurements of enzyme activity, a form of enzyme reporter, as detected with absorbance signals by Colorimetric technology.Data from the assay component NVS_ENZ_hES was analyzed into 1 assay endpoint. This assay endpoint, NVS_ENZ_hES, was analyzed in the positive analysis fitting direction relative to DMSO as the negative control and baseline of activity. […] Furthermore, this assay endpoint can be referred to as a primary readout, because this assay has produced multiple assay endpoints where this one serves a enzymatic activity function. […]
Binding assays used specific radioligands (tritiated, iodinated) with non-radioactive competitive displacement ligands in agonist or antagonist protocols (as indicated) and various reference compounds and inhibitors to titrate specific binding to receptors and transporters. Most enzyme assays (CYPs, kinases, phosphatases, proteases, HDACs) used recombinant protein and specific substrates (fluorescence mostly, some colorimetric and radioactive) and inhibitors, followed by a biochemical separation of substrate and product. […]

Test [5] deals with Mitogen-activated protein kinase 3 (Homo sapiens) (UniProt P27361). The experiment in a line: NVS_ENZ_hMAPK3: NovaScreen (NVS) Enzymatic Assay for human Mitogen-Activated Protein Kinase 3 (MAPK 3) (AID 2283177). The method in brief: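 Chemicals were first tested in duplicate at 25 uM, with hits re-run as concentration series (max 50 uM). Recombinant enzyme activity, measured 1 h post-dose in a cell-free format, was read by fluorescence/mobility shift relative to DMSO.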

Records with an inconclusive call do not appear. Calls of active or inactive are those of the source. How the source made its calls, unless noted: active means hit-call score of the fitted dose curve at least 0.9, where 1 is the maximum; inconclusive means response in the unintended direction; inactive means score below 0.9.

human Esterase Plasma (ES), BCHE (gene 590), sequence (P06276 whole entry, looked up): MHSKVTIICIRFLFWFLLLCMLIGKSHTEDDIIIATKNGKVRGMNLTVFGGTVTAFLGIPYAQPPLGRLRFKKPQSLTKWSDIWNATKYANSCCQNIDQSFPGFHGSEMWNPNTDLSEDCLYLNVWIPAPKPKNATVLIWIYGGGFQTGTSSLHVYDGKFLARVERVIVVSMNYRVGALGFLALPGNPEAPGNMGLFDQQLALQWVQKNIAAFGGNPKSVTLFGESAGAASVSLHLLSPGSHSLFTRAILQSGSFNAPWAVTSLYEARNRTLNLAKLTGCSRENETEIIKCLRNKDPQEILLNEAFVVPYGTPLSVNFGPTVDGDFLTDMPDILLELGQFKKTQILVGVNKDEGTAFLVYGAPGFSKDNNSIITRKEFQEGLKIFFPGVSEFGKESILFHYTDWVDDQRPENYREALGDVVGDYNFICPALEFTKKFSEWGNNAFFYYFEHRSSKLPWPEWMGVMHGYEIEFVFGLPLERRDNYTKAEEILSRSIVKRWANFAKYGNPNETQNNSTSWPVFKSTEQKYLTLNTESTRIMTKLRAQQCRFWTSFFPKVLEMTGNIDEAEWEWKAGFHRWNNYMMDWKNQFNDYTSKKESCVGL
Cytochrome P450 3A4 (Homo sapiens), sequence (P08684 whole entry, looked up): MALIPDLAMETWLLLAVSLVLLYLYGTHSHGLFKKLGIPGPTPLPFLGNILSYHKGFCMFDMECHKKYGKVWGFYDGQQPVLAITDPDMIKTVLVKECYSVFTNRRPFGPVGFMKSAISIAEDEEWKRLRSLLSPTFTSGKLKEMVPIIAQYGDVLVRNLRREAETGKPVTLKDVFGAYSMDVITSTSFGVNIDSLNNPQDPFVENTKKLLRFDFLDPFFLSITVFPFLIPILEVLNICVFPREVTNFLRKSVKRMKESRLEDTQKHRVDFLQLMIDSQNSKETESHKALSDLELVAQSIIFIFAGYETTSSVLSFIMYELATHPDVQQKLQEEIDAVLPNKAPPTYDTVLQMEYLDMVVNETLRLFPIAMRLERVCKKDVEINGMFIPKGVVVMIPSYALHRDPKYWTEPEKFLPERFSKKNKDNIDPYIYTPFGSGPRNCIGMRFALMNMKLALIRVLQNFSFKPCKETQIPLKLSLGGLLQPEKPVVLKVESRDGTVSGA
rat CYP2A1, Cyp2a1 (gene 24894), sequence (P11711 whole entry, looked up): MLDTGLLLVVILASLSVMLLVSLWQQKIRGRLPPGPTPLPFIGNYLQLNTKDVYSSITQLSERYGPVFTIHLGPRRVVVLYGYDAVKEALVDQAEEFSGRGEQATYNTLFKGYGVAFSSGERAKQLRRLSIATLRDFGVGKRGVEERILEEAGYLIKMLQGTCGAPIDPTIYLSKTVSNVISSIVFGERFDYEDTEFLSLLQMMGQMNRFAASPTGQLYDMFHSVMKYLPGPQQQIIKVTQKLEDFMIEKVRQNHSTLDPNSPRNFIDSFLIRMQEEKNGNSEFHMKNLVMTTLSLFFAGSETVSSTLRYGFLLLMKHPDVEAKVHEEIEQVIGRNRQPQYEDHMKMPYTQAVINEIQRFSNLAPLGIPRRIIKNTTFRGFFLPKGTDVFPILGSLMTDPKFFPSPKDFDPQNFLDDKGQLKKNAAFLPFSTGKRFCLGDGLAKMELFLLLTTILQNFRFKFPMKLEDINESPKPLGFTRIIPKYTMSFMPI
Mitogen-activated protein kinase 3 (Homo sapiens), sequence (P27361 whole entry, looked up): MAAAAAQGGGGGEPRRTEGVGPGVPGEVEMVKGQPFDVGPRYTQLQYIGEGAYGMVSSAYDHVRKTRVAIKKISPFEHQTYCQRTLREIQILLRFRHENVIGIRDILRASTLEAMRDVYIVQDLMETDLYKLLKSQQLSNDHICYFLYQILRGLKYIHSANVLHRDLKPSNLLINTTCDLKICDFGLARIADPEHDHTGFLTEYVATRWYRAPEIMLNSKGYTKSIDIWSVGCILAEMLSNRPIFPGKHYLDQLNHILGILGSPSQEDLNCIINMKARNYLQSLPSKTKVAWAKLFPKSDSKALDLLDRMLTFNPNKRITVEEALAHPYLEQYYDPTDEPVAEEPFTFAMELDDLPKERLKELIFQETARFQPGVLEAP
rat CYP2A2, Cyp2a2 (gene 24895), sequence (P15149 whole entry, looked up): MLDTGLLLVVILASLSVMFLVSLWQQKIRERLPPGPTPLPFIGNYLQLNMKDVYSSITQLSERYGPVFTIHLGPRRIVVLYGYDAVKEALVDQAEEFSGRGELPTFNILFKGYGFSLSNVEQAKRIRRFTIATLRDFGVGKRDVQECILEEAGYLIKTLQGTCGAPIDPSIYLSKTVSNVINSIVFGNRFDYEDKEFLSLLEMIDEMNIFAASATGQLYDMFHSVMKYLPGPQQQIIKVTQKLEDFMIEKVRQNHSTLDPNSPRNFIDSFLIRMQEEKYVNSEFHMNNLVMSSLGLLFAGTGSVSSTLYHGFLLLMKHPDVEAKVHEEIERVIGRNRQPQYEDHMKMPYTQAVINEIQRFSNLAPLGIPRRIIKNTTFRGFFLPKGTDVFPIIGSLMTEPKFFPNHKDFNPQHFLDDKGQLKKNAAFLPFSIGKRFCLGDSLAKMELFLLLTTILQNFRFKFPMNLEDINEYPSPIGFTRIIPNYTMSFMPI

Consider `C1CCCCC1`, for which the molecule was called inactive in test [1]. `CCCCOC(=O)CCCCCCCC(=O)OCCCC`: in test [1], the half-maximal activity concentration (AC50) is 3.8 µM (active). Consider `C=Cc1ccc(C)cc1`, for which, in test [2], the molecule was classed as inactive. `CC1(C)C(=O)N(Cl)C(=O)N1Br`: the AC50 in test [3] is 5.02 µM (active).

Turning to `CC(C)(C)CC(C)(C)c1ccc(OCCOCC[N+](C)(C)Cc2ccccc2)cc1`, in test [4], the AC50 is 0.791 µM (active). The same measure, in the same setting: the same measure for `COCCOC(=O)c1ccccc1C(=O)OCCOC`: 18.6 µM (active). `[O-]n1ccccc1=S.[O-]n1ccccc1=S.[Zn+2]`: in test [5], the outcome was inactive.
